This passage reports outcome and AC50 results from PubChem BioAssay (EPA / NIEHS).

Activity calls are given as the source filed them. How the source made its calls: active means hit-call score of the fitted dose curve at least 0.9, where 1 is the maximum; inactive means score below 0.9.

Read-out in this experiment: ABC Transporter (ABCC2), ABCC2 (gene 1244)
Description: LTEA_HepaRG_ABCC2: Life Technologies and Expression Analysis (LTEA) Assay for ABC Transporter (ABCC2) using HepaRG (AID 2283464). The conditions noted are these: mRNA level, 48 h; actives raise or lower the signal. How it is done: LTEA_HepaRG is a cell based, multiplexed-readout assay that uses HepaRG, a human liver cell line, with measurements taken at 48 hours after chemical dosing on a 96-well plate.LTEA_HepaRG_ABCC2 is one of 102 assay component(s) measured in the LTEA HepaRG cell culture assay. It is a marker of Steatosis/NR mediated transport.Data from the assay component LTEA_HepaRG_ABCC2 was analyzed into 1 endpoint. This assay endpoint, LTEA_HepaRG_ABCC2, was analyzed with bidirectional fitting relative to DMSO as the negative control and baseline of activity. Using a type of inducible reporter, measures of mRNA induction for gain or loss-of-signal activity can be used to understand regulation of transcription factor activity. To generalize the intended target to other relatable targets, this assay endpoint is annotated to the transporter intended target family, where the subfamily is ABC transporter.
A total of 1060 chemcials from the ToxCast library were tested in eight-point concentration-response experiments. Cell culture and cytotoxicity assays were conducted at Thermo Fisher Scientific's Custom Services facility (Madison, WI). A single lot of human HepaRG cells (Thermo Fisher Scientific, Frederick, MD) was used for the cell culture experiments. 96-well format collagen type I coated plates of human HepaRG cells were prepared using established methods. Briefly, cryopreserved HepaRG cells were thawed, plated at a density of approximately 100,000 cells/well in HepaRG Thaw, Plate, and General Purpose media (HPRG770, Thermo Fisher Scientific), and incubated for 48 hours. 0.5% DMSO was selected as vehicle control to balance the requisite need of DMSO in HepaRG cultures to maintain differentiation (for example, baseline metabolism, proportions of hepatocytes vs. cholangiocytes), while enabling further hepatic receptor pathway activation (for example, PXR and CAR) in response to chemical exposure. 48 hours after plating, the culture medium was replaced with HepaRG Serum-Free Incudtion Media. Cells were exposed to each test chemical in duplicate and maintained in CO2 incubators for another 48 hours. Chemical plates were thawed to room temperature and 200x concentrations of treatment groups were prepared. 8-point conentration-reponse curves were made with the highest exposure at 100 uM, followed by half-log dilutions, all in 0.5% DMSO. Each test plate contained variouse controls, induction positive controls (1mM phenobarbital), cytotoxicity positive controls ([…] aflatoxin B1), vehicle controls (0.5% DMSO), and total lysis controls (0.5% DMSO). Cell morphology images were taken using an Essen IncuCyte FLR automated microscope, with six 96-well plates imaged in about 24 minutes. Images were captured and exported and JPEG files. Spent culture media was transfered to black-well plates for the LDH assay, and remaining media was sorted at -80 C for later use. Cells were treated with RLT buffer and frozen until shipped for gene expression analysis. Total RNA was isolated from the cell suspension in 75 uL of Buffer RLT (Qiagen, Germantown, MD 20874) by Quintiles/Expression Analysis (Durham, NC) using a custom isolation procedure. Total RNA from each plate well was transferred to a preamplification plate. Fluidigm's 96.96 Dynamic ArrayTM (Fluidigm, Amsterdam, the Netherlands) technology was used for gene expression analyses by quantitative reverse transcription polymerase chain reaction (qRT-PCR, performed by Quintiles/Expression Analysis, Durham, NC)89. Standard TaqManTM Assays (Applied Biosystems/ThermoFisher Scientific, Foster City, CA) were used to assess the expression of 93 genes selected based on their selectivity and sensitivity to important hepatic receptors known to be modulated by environmental chemicals; importance in human hepatocyte functionality; and hepatotoxicity. […]
As to `Nc1cnn(-c2ccccc2)c(=O)c1Cl`, the molecule was called inactive. `CCCCC(C#N)(Cn1cncn1)c1ccc(Cl)cc1` (stereo not given): the call was inactive. Still for that read-out and setting: to `O=c1n(Cl)c(=O)n(Cl)c(=O)n1Cl` belongs “inactive”. By AC50 is commonly meant the concentration giving half of the maximal activity seen. Regarding `CSC(=O)c1c(C(F)F)nc(C(F)(F)F)c(C(=O)SC)c1CC(C)C`, the half-maximal activity concentration (AC50) is 9.66 µM (active). On the same count and under the same terms, to `CCN(CC)c1nc(C)cc(OP(=S)(OC)OC)n1` belongs 19.9 µM (active); to `CO/N=C(/C1=NOCCO1)c1ccccc1Oc1ncnc(Oc2ccccc2Cl)c1F`, 50 µM (active). Take `OC(c1ccc(Cl)cc1)(c1ccc(Cl)cc1)C(Cl)(Cl)Cl`: the molecule was classed as inactive. The same measure, in the same setting: in the case of `CC1(C)C(C(=O)OC(C#N)c2cccc(Oc3ccccc3)c2)C1(C)C` (stereo not given) it was “inactive”. On the same count and under the same terms, in the case of `CS(=O)(=O)c1cc(C(F)(F)F)ccc1C(=O)c1cnoc1C1CC1` it was “inactive”; in that of `CC(C)C1(C)N=C(c2ncccc2C(=O)O)NC1=O` (stereo not given), “inactive”. Turning to `CC(C)=CC1C(C(=O)OCc2coc(Cc3ccccc3)c2)C1(C)C` (stereo not given), the AC50 is 50 µM (active).

Take `COC(=O)NS(=O)(=O)c1ccc(N)cc1`: the result was inactive.

In the case of `O=C(O)c1c(Cl)ccc2cc(Cl)cnc12`, the result was inactive. With `Cc1ccc(N=CN(C)C=Nc2ccc(C)cc2C)c(C)c1`, the call was inactive.

Regarding `Cn1c(-c2ccccc2)cc(-c2ccccc2)[n+]1C`, the AC50 was 62.6 µM (active). Turning to `Nc1c(Cl)c(Cl)nc(C(=O)O)c1Cl`, the result was inactive. Same read-out and setting: to `O=C(Nc1ccccc1-c1ccc(Cl)cc1)c1cccnc1Cl` belongs “inactive”. The same measure, in the same setting: in the case of `CC(C)NC(=O)N1CC(=O)N(c2cc(Cl)cc(Cl)c2)C1=O` it was “inactive”. The same measure, in the same setting: to `O=P(O)(O)CCCl` belongs “inactive”; to `CNC(=O)Oc1cccc2ccccc12`, “inactive”; to `CCN(CC)C(=O)C(C)Oc1cccc2ccccc12` (stereo not given), “inactive”. Consider `COCc1cnc(C2=NC(C)(C(C)C)C(=O)N2)c(C(=O)O)c1` (stereo not given), for which the result was inactive. Take `Nc1c(Cl)c(F)nc(OCC(=O)O)c1Cl`: the call was inactive. On the same count and under the same terms, to `CCOc1nc(C(Cl)(Cl)Cl)ns1` belongs “inactive”; to `N#Cc1c[nH]cc1-c1cccc2c1OC(F)(F)O2`, “inactive”. Consider `CCOc1cc(C(C)(C)C)ccc1C1COC(c2c(F)cccc2F)=N1` (stereo not given), for which the AC50 is 8.66 µM (active). The same measure, in the same setting: to `CC(C)(C)C(=O)C(Oc1ccc(Cl)cc1)n1cncn1` (stereo not given) belongs 16.8 µM (active). As to `CCCCOCN(C(=O)CCl)c1c(CC)cccc1CC`, the molecule was classed as inactive. On the same count and under the same terms, to `N#Cc1c(Cl)cccc1Cl` belongs “inactive”. For the molecule `COCC(=O)N(c1c(C)cccc1C)C(C)C(=O)OC` (stereo not given), the molecule was classed as inactive. As to `CCOc1nc(F)cc2nc(S(=O)(=O)Nc3c(Cl)cccc3Cl)nn12`, the AC50 was 7.91 µM (active). `COc1cc(OC)nc(NC(=O)NS(=O)(=O)c2ncccc2OCC(F)(F)F)n1`: the call was inactive. As to `CCOP(=O)(OCC)Oc1nc(Cl)c(Cl)cc1Cl`, the AC50 is 76.4 µM (active). On the same count and under the same terms, in the case of `CCCCC(O)(Cn1cncn1)c1ccc(Cl)cc1Cl` (stereo not given) it was 79.9 µM (active). For `CNC(=O)N(C)c1nnc(C(C)(C)C)s1`, the molecule was classed as inactive. For the molecule `CCCC(=NOCC)C1=C(O)CC(CC(C)SCC)CC1=O` (stereo not given), the outcome was inactive. In the case of `CN=C=S`, the call was inactive. `COP(=S)(OC)Oc1ccc([N+](=O)[O-])c(C)c1`: the call was inactive. For `Cc1cc(C)nc(Nc2ccccc2)n1`, the molecule was classed as inactive. Turning to `CCOP(=S)(OCC)Oc1nc(Cl)n(C(C)C)n1`, the call was inactive.
